# Measurements taken from PubChem BioAssay AID489025 (Southern Research Specialized Biocontainment Screening …, 2010).
# About 790 (34%) of roughly 2,300 compounds were called active. Some of the results follow. Entries with a potency or affinity are not part of this list. Values without a mark were called inactive. The rule behind the calls is not given here.
# Experiment: THP-1 cell cytotoxicity, dose response, cytotoxicity control for non-replicating M. tuberculosis project (AID 489025)
# Details: THP-1 cell viability; series mostly up to 40 µM; viability: at the top concentration
row,Structure (SMILES),viability [%]
1,CSc1ccc(N=Nc2c(C)[nH]n(C)c2=O)cc1,76.7
2,Cc1ccc(N=Nc2c(C)[nH]n(C(N)=S)c2=O)cc1,99.2
3,CCc1cc2c(=O)n(C(C)C(=O)OC3CCCCC3)cnc2s1 (stereo not drawn),87.5
4,CC(C)(C)C(=O)COc1ccccc1[N+](=O)[O-],97.3
5,COc1ccccc1OCCNC(=O)c1cc([N+](=O)[O-])cc([N+](=O)[O-])c1,103
6,CC1CCCN(CCCOc2ccc([N+](=O)[O-])cc2)C1 (stereo not drawn),97.9
7,Cc1cccc(NC(=O)CCSc2nnc(Cc3ccccc3)o2)c1,100
8,CCN1C(=O)CC(N2CCC(c3nc4ccccc4[nH]3)CC2)C1=O (stereo not drawn),112
9,CCOC(=O)C(=CNNc1cccc(Cl)c1)C(=O)OCC,107
10,Cc1ccc2[nH]c3c(c2c1)CCCC3NCCO (stereo not drawn),88.9
11,Cc1ccc2c(c1)c1c3n2CCN=C3CCC1,83.9
12,COc1ccc(C2(O)CCN(CCCCOc3ccccc3)CC2)cc1,95.7
13,OCC1(CCOc2ccccc2)CCN(Cc2cc(Cl)ccc2O)CC1,113
14,COc1cc(NCCC(=O)c2cccs2)c(OC)cc1Cl,108
15,Cc1cc(=O)n2cccc(O)c2n1,85.4
16,CC(C)(C)c1ccc(NC(=O)COc2ccc(-n3ccnc3)cc2)cc1,70.6
17,Clc1ccc(SCCCCn2ccnc2)cc1,70.5
18,O=C(O)c1ccc(NS(=O)(=O)/C=C/c2ccccc2)cc1O,115
19,Cc1cc(C)cc(NC(=O)COC(=O)CC2CCCC2)c1,116
20,O=C(COc1ccc(Nc2ccccc2)cc1)OCC(=O)N1CCCCC1,110
21,COc1cccc(CC2(CO)CCCN(Cc3sc(N4CCCC4)nc3Cl)C2)c1 (stereo not drawn),73.3

row,Structure (SMILES),viability [%]
1,O=C(COc1ccc(Cl)cc1)Nc1ccc(Cl)cn1,108
2,CCCc1nnc(-c2ccc(OC)cc2)o1,114
3,c1ccc(-c2n[nH]c(-c3ccccn3)n2)nc1,95.7
4,O=C(COc1ccc(Cl)cc1)Nc1ccccc1Cl,105
5,CC(C)(C)OC(=O)NCCc1nnc(S(=O)(=O)Cc2ccc(Cl)cc2Cl)o1,112
6,OCC#CCSc1nnc(-c2ccc(Br)cc2)o1,95.2
7,Cc1cccc(NCc2nnc(-c3ccccc3)o2)c1C,110
8,CCOc1ccc(-c2ccc(SCC)nn2)cc1,90
9,O=C(CCSc1ccccn1)c1ccccc1,92.2
10,O=C(NC1CCCC1)c1nc2c(nnn2Cc2cccc(Cl)c2)c(=O)[nH]1,74
11,CC(C)(C)c1ccc(OCCC(=O)OCC(=O)NC2CCCCC2)cc1,89.7
12,CC(C)(C)c1ccc(-c2nc(C#N)c(NCCCn3ccnc3)o2)cc1,74.9
13,N#Cc1nc(-c2cccs2)oc1NCCc1ccccc1,86.1
14,CCOCCOC(=O)COc1ccc2c(-c3ccccc3)cc(=O)oc2c1,96.5
15,CCc1nnc(NC(=O)CN2CCN(Cc3ccc(F)cc3)CC2)s1,95.2
16,Cc1ccc2nc(NC(=O)COC(=O)c3ccc(Br)o3)sc2c1,109
17,CC1CCN(C(=O)COC(=O)CCc2c[nH]c3ccccc23)CC1,101
18,COc1ccc2c3c(cccc13)OCC2=O,94
19,O=C1/C(=C/c2cccs2)COc2ccccc21,98.4
20,O=C(c1ccco1)N1CCN(c2ccc(F)cc2)CC1,90.3
21,O=S(=O)(NCc1cccnc1)c1ccc(Cl)c(Cl)c1Cl,103

row,Structure (SMILES),viability [%]
1,Cc1cc(C=C2C(=O)NC(=S)NC2=O)c(C)n1C1CCCC1,89.8
2,CCCn1nnnc1NCc1ccc(CC)cc1,101
3,CCCCCCCC(=O)N/N=C(/C)c1c(O)cc(C)oc1=O,88.7
4,O=C(N/N=C/C=C/c1ccccc1)c1ccccn1,110
5,Cc1ccc(NCCC(=O)c2cccs2)cc1,105
6,Cc1ccc(-c2noc(CCCC(=O)Nc3cccnc3)n2)cc1,87
7,CCCCCCCC(=O)NNC(=O)c1ccc(F)cc1,73
8,CCc1ccc(/C=N/NC(=O)c2ccccn2)cc1,81
9,CCCCn1nnc(NC(=O)COc2ccc(Cl)c(C)c2)n1,120
10,CCCOC(=O)c1ccc(NC(=O)c2ccccc2OC)cc1,85.5
11,CN1CCC(O)(c2ccc(Cl)cc2)C(C(=O)c2ccc(Cl)cc2)C1 (stereo not drawn),84.8
12,CCN(CC)S(=O)(=O)c1ccc(C(=O)OCn2nnc3ccccc3c2=O)cc1,122
13,C/C(=N\NC(=O)c1ccco1)c1cc(Cl)sc1Cl,99.9
14,C=C1Cn2c(nnc2-c2ccc(Cl)cc2)S1,110
15,O=C(OCn1nnc2ccccc2c1=O)C1CCCCC1,119
16,Cc1ccc2nc(C)c3c(c2c1)COC3,90.3
17,O=C(COc1ccccc1)NC1CCCCC1,97.7
18,CCOC(=O)COc1ccc2c(c1)C(=O)CC1(CCCCC1)O2,87
19,CCOc1ccc(NC(=O)CCNC(=O)c2ccc(Br)cc2)cc1,106
20,O=C(c1ccc(-c2ccc([N+](=O)[O-])cc2)o1)N1CCN(S(=O)(=O)c2cccs2)CC1,79.7
21,CC1CCN(C(=O)c2ccc(-c3ccccc3Cl)o2)CC1,98.6
